# KCNH2 3.1 block – qHTS for Inhibitors of KCHN2 3.1: Mutant qHTS; AID 720553, 2013; Potassium voltage-gated channel subfamily H member 2, brain isoform KCNH2 3.1 (human); U2OS KCNH2 3.1, thallium flux FluxOr; active compounds read low; hit rate 0.95% among 340,000; activity change, % (tested at about 1.8 µM);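 active = maximum activity change below -70%; inconclusive = maximum activity change from -70% to -50%; inactive = maximum activity change above -50%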;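 note: thallium influx rate constant from kinetic fluorescence after stimulation buffer; % is set by controls: 0 for no effect and ±100 for the full control effect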
#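 Kinetic fluorescence (2 min after stimulation buffer) measures Tl+ influx through KCNH2 3.1 expressed by viral transduction in U2OS cells; the rate constant is normalized against DMSO controls serving as positive and negative references.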
# EPAC1 ag – qHTS for Agonist of cAMP-regulated guanine nucleotide exchange factor 3 (EPAC1): primary screen; Rap guanine nucleotide exchange factor 3 (Homo sapiens), O95398; EPAC1 agonist qHTS, biochemical assay; response scale: 100% = response to 6.5 mM cAMP; Potency, µM (series often up to 154 µM), for the others: top-dose activation, actives largely listed as activators; hit rate 0.073% among 360,000; note: potency is the fitted concentration of half-maximal effect; nearly all actives have a fitted effect of over 60% in size
#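 EPAC1 100 nM, Rap1B–BODIPY-GDP 250 nM, unlabeled GDP 50 uM; compound titration; 5 min RT; kinetic read ex480/em540 at 5-min intervals ×30 min; data normalized to 6.5 mM cAMP agonist control.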
# hERG WT inh – qHTS for Inhibitors of KCHN2 3.1: Wildtype qHTS. Voltage-gated inwardly rectifying potassium channel KCNH2 (Homo sapiens), Q12809. U2OS, BacMam KCNH2, thallium flux FluxOr; active compounds read low. activity change, % at 1.84 µM. hit rate 0.37% among 340,000. AID 720551, 2013;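 active = maximum activity change below -70%; inconclusive = maximum activity change between -70% and -50%; inactive = maximum activity change above -50%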; note: % is set by controls: 0 for no effect and ±100 for the full control effect
#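 U2OS cells transduced with wild-type KCNH2 virus are loaded with FluxOr dye for 45 min, and thallium flux is measured in kinetic reads before and after stimulation buffer. Rate constants are normalized to DMSO controls.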
# EPAC2 ag – qHTS for Agonist of cAMP-regulated guanine nucleotide exchange factor 4 (EPAC2): primary screen; Rap guanine nucleotide exchange factor 4 (Homo sapiens), Q8WZA2; EPAC2 activation, biochemical qHTS; response scale: 100% = 6.5 mM cAMP response; Potency, µM (highest dose often 154 µM), without a hit: at the highest dose activation, most hits filed as activators; hit rate 0.079% among 360,000; AID 720711, 2013; note: potency is the fitted concentration of half-maximal effect; nearly all actives have a fitted effect of over 50% in size
# Target sequence (Q8WZA2 whole entry, looked up): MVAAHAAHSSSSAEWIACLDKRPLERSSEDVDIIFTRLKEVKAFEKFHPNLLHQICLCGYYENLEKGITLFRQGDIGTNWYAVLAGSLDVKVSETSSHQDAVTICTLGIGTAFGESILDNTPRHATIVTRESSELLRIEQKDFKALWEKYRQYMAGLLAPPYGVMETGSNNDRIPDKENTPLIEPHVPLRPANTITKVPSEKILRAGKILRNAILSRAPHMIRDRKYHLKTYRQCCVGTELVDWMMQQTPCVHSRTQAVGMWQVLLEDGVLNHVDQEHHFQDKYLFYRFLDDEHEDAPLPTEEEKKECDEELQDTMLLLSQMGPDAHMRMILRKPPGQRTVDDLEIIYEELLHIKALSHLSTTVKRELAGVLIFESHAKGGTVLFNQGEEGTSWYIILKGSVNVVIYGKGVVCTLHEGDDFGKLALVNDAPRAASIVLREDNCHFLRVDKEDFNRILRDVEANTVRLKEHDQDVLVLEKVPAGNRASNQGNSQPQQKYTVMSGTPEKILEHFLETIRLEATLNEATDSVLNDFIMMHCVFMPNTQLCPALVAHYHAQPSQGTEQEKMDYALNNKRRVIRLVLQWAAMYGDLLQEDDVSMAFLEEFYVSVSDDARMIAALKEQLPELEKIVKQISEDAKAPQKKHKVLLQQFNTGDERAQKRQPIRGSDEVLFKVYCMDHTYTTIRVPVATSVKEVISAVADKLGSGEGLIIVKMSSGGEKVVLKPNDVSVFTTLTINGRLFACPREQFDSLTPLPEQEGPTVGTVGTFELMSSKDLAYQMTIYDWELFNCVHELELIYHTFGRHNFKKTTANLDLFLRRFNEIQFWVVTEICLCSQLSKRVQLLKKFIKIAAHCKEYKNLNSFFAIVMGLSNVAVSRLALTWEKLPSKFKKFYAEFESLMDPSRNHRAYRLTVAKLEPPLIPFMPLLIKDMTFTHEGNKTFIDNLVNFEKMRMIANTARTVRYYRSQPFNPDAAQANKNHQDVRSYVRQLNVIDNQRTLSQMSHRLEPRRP
#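 Setup: EPAC2 100 nM, labeled Rap1B complex 250 nM, free GDP 50 uM. Compound titrations pinned in, brief spin, 5 min room temperature incubation. Kinetic fluorescence read over 30 min, normalized to 6.5 mM cAMP.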
# EPAC2 antagonist – qHTS for Antagonist of cAMP-regulated guanine nucleotide exchange factor 2 (EPAC2): primary screen; Rap guanine nucleotide exchange factor 4 (Homo sapiens), Q8WZA2; EPAC2 GEF exchange of Rap1B-BODIPY-GDP, fluorescence; Potency, µM (doses to about 114 µM), for inactives: at the top dose activity, negative = inhibition, usual class: inhibitors; hit rate 0.18% among 360,000; AID 720708, 2013; note: potency is the fitted concentration of half-maximal effect; % is set by controls: 0 for no effect and ±100 for the full control effect; nearly all actives have a fitted effect of over 45% in size
# EPAC1 antagonist – qHTS for Antagonist of cAMP-regulated guanine nucleotide exchange factor 3 (EPAC1): primary screen; Rap guanine nucleotide exchange factor 3 (Homo sapiens), O95398; EPAC1 GEF assay, Rap1b-BODIPY-GDP exchange fluorescence; Potency, µM (top dose mostly 115 µM), for inactives: top-dose activity change, negative = inhibition, hits mostly inhibitors; hit rate 0.14% among 360,000;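 note: potency is the fitted concentration of half-maximal effect; plate controls were vehicle for no effect and positive control for full effect; nearly all actives have a fitted effect of over 50% in size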
# The depositor's hits bear a star; i = inactive; ? = inconclusive; / = no result shown; [ ] = dose if it differs, or a comment. Rows were chosen to be rich in hits. Some 1.4% of all compounds tested hit in one or more screens of this group. Unless noted, calls come from the whole dose curve; as a rule, active = well fitted curve in the direction sought with a large enough effect; inconclusive = small, poorly fitted or top-dose-only effect, or another doubt; inactive = no such curve, though single readings can be large; an effect the other way counts as inactive or inconclusive.
SMILES,KCNH2 3.1 block,EPAC1 ag,hERG WT inh,EPAC2 ag,EPAC2 antagonist,EPAC1 antagonist
O=C(COC(=O)c1ccc(-n2cnnn2)cc1)c1ccc(Br)cc1,-83.2*,-5.1%,?,-0.9%,0.4%,-13.6%
CCNC(=O)CSc1nnc(CN2CCCCCC2=O)n1-c1ccccn1,-0.5,2.9%,-5.5,-0.7%,13.2%,-22.3%
CCOC(=O)[C@]12CCC=C1N(Cc1cccc3ccccc13)C(=O)[C@H](CC(=O)N1CCSCC1)C2,/,-7.7%,/,8.4%,1.5%,-10.7%
CCOc1ncccc1C(=O)NCc1ccc(OC)c(OC)c1,-102.2*,3.0%,-5.8,5.7%,0.9%,-10.1%
CCOC(=O)C1=C(C)NC(C)=C(C(=O)OCC)C1C(=O)OCC(=O)NC(C)c1ccccc1 (stereo not given),-10.8,0.0%,-103.6*,-3.4%,-21.5%,-9.8%
S=c1[nH]nc(CSCCOc2ccc(Cl)cc2Cl)o1,-165.6*,7.0%,-154.4*,11.7%,-14.8%,-14.0%
O=C(Cn1nnc(-c2ccc(OCc3ccccc3F)cc2)n1)N1CCOCC1,-89.6*,15.1%,24.7,5.8%,2.2%,-5.1%
COc1cccc(CN(C)C(=O)c2ccccc2Sc2ccccc2C#N)c1,-93.1*,4.3%,-6.8,12.8%,-14.0%,-1.8%
Cc1ccc(NC(=S)N2CCC(NC(=O)c3ccc(F)cc3)CC2)cc1,-7.5,11.1%,5.3,-2.4%,12.7%,-9.9%
COc1ccc(OC)c(NC(=O)CN2CCc3ccccc3C2)c1,-13.2,0.5%,-4.5,7.1%,-27.5%,-12.1%
CCOP(=O)(OCC)C(Nc1ccccc1)c1ccco1 (stereo not given),-118.1*,2.4%,-4.4,10.8%,2.9%,-10.6%
COc1ccc(N(C(=O)c2snc(C(N)=O)c2N)C(C(=O)NC2CCCC2)c2cccs2)cc1OC (stereo not given),3.6,-14.0%,2.9,2.7%,-15.7%,50.1µM*
COc1ccc(NC(=O)CN(C)CC(=O)N(C)C2(C#N)CCC(C)CC2)cc1 (stereo not given),-2.2,10.0%,-2.8,4.7%,3.1%,0.0%
Cc1ccccc1C(=O)c1cccn1CC(=O)N1CCCCC1,25.0,15.1%,-4.8,15.2%,-4.4%,-10.6%
CC1(C)OC(=O)NC1c1ccccc1 (stereo not given),-3.8,-9.7%,1.8,10.4%,3.1%,-0.1%
CC(C)C[C@@H](CO)N1CCN(Cc2cccc(C#N)c2)CCC1=O,12.7,-2.6%,-4.9,-1.1%,38.0%,?
CSc1ccc(CN2CCC(C)(Oc3ccc(C(C)=O)cc3)C2)cc1 (stereo not given),/,0.0%,/,7.9%,0.9%,-5.8%
S=c1[nH]cnc2scc(-c3ccc(Br)cc3)c12,0.2,2.8%,-84.0*,0.0%,-4.0%,-3.3%
CC(/C=C1\SC(=S)N(NC(=O)c2ccc(C)cc2)C1=O)=C\c1ccccc1,5.4,-4.5%,0.7,10.2%,-9.2%,-4.9%
CCN(CC)CCCN(C(=O)c1ccco1)c1nc(-c2ccc(C)cc2)cs1,-94.5*,12.9%,-47.3,8.8%,10.5%,-3.8%
Clc1ncccc1-c1nnn(-c2ccccc2Br)n1,13.3,-4.1%,1.5,8.5%,?,-17.4%
CC(=O)c1ccc2c(c1)C1C=CCC1C(C(=O)O)N2 (stereo not given),-9.3,0.3%,4.1,3.0%,4.1%,50.1µM*
CCCS(=O)(=O)NC(=O)C1(C)CCN(C(=O)c2cc(C)nn2C(C)(C)C)C1 (stereo not given),/,-1.7%,/,2.4%,5.1%,-20.5%
Cc1cccc(CCNS(=O)(=O)c2ccc(S(=O)(=O)N3CCC(C)CC3)cc2)c1,-78.8*,-4.0%,-5.8,1.7%,-0.2%,-8.0%
O=C(COc1ccc2ccc(=O)oc2c1)NC1CCN(Cc2ccccc2)CC1,-13.5,-7.7%,8.1,0.9%,-5.9%,-0.2%
SMILES,KCNH2 3.1 block,EPAC1 ag,hERG WT inh,EPAC2 ag,EPAC2 antagonist,EPAC1 antagonist
Cc1ccc(N(CC(=O)NCc2ccc(Cl)cc2)S(C)(=O)=O)cc1,2.9,5.2%,3.9,2.8%,-1.7%,11.4%
C[C@@H]1CN([C@H](C)CO)C(=O)c2cccc(NC(=O)c3ccncc3)c2O[C@@H]1CN(C)Cc1ccc(C(=O)O)cc1,-85.1*,7.6%,-6.2,7.5%,6.9%,18.8%
CC1CC(C)CN(CCCCOc2ccc([N+](=O)[O-])cc2)C1 (stereo not given),-98.8*,-8.9%,?,-6.8%,3.4%,-14.1%
CCOC(=O)c1c(NC(=O)Cn2nc(C(F)F)cc2C(F)F)sc(C)c1C,12.8,2.3%,2.6,-10.9%,-12.0%,-4.8%
O=C(NCc1cccc(C(F)(F)F)c1)C1C(=O)Nc2ccccc2C(=O)N1C1CCCC1 (stereo not given),/,-6.4%,/,1.1%,-5.7%,-23.7%
COc1ccc(C[C@H]2CN3C(=NC[C@@H]3Cc3ccc(O)cc3)N2CCNC(=O)c2ccc(C)c(Br)c2)cc1,-0.3,4.6%,-81.4*,13.3%,0.1%,-6.4%
Cc1cc(NS(=O)(=O)c2ccc(NC(=O)COc3c(C)cc(Br)cc3C)cc2)no1,9.0,-0.7%,5.5,-7.6%,17.8µM*,-4.0%
O=C1/C(=C\c2ccc(Br)cc2)SC(=S)N1NS(=O)(=O)c1ccccc1,-6.9,-5.0%,-11.0,-11.6%,17.8µM*,?
N=c1c2c(n(Cc3ccc(Cl)c(Cl)c3)c3c1CCC3)CCCC2,-23.1,5.5%,-1.9,11.1%,5.3%,-5.0%
O=C(CCCSc1ccc(Cl)cc1)Nc1ccccc1O,1.6,20.5%,1.4,21.0%,-16.0%,0.4%
CN1C(=O)C(CC(=O)NCCc2ccccc2)N(NC(=O)c2ccc(Cl)cc2)C1=S (stereo not given),9.3,5.8%,10.9,2.1%,-7.8%,-5.6%
COc1ccc(CCNC(=O)c2cc(-c3ccccc3)c(N3CCOCC3)s2)c(OC)c1OC,0.4,4.3%,7.6,2.3%,-9.3%,1.9%
O=C(OCCN1C(=O)c2cccc3c(N4CCOCC4)ccc(c23)C1=O)c1cccc(Cl)c1,3.3,25.1µM*,0.4,-44.4%,169.8%,65.1%
COc1cccc(-c2nnc(NC(C)=O)o2)c1,14.9,-7.3%,0.9,4.2%,2.7%,-11.9%
O=C(O)CCc1ccc(-c2ccc(Br)cc2)n1-c1ccc(O)cc1,6.7,-1.4%,0.8,-8.1%,50.1µM*,-16.1%
